{"source": "the supplement of paper PMC11150407", "note": "Where a name gives a salt, the structure may show the parent alone. Hit rate of the full screen: of about 2,100 compounds, about 180 (8.6%) showed an effect of 50% or more. The entries come from a sample that favours strong results as a whole."}
{"tested_on": "MOLM1 and UCSD/AML1 (averaged)", "assay": "cell viability relative to DMSO control (POC); higher = less growth inhibition", "details": "1 µM; 72 h", "procedure": "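Primary viability screen in the 3q26 EVI1-high AML cell lines MOLM1 and UCSD/AML1 (1.5e3 cells/well, 384-well), compounds at 1 uM for 72 h. ATP CellTiter-Glo read-out given as percent of viable cells over DMSO control (POC), averaged over duplicates. DMSO was the negative control and 5 uM etoposide the positive control. This mapping covers the MicroSource Spectrum and Selleck anticancer libraries (drug names).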", "units": {"cell viability": "%"}}
{"smiles": "CC(=O)O[C@@H]1CC2C(C)(C)[C@H](O)C=C[C@]2(C)C2CC[C@@]3(C)[C@H](c4ccoc4)OC(=O)C4OC43[C@@]21C", "note": "(stereo partly specified)", "cell viability": 98.8}
{"smiles": "O=c1c2ccccc2oc2ccccc12", "cell viability": 101}
{"smiles": "CC(=O)Nc1nc(C)c(-c2ccc(Cl)c(S(=O)(=O)NCCO)c2)s1", "cell viability": 56.6}
{"smiles": "O=C(NCO)c1cccnc1", "cell viability": 106}
{"smiles": "Nc1ccccc1NC(=O)c1ccc(CNc2nccc(-c3cccnc3)n2)cc1", "note": "[Mocetinostat (MGCD0103)]", "cell viability": 4.85}
{"smiles": "Nc1ccccc1NC(=O)c1ccc(CNC(=O)OCc2cccnc2)cc1", "note": "[Entinostat (MS-275, SNDX-275)]", "cell viability": 12.6}
{"smiles": "O=C(CCNNC(=O)c1ccncc1)NCc1ccccc1", "cell viability": 90.2}
{"smiles": "COc1c2ccoc2c(OC)c2oc(=O)ccc12", "cell viability": 115}
{"smiles": "CC(NC(=O)c1ccccc1/N=C/c1c(O)ccc2ccccc12)c1ccccc1", "note": "(stereo unspecified) [Sirtinol]", "cell viability": 103}
{"smiles": "CCc1cc(C(N)=S)ccn1", "cell viability": 97.8}
{"smiles": "CCc1ccc2c(O)c3c(cc2c1C(=O)OC)C(=O)c1c(O)ccc(O)c1C3=O", "cell viability": 102}
{"smiles": "NC(=O)c1ccc(I)c([N+](=O)[O-])c1", "note": "[Iniparib (BSI-201)]", "cell viability": 103}
{"smiles": "C[C@H]1COC2=C1C(=O)C(=O)c1c2ccc2c1CCCC2(C)C", "cell viability": 97.7}
{"smiles": "C=C1C(=O)O[C@@H]2C[C@@]3(C)CCC[C@H](C)C3=C[C@H]12", "cell viability": 74}
{"smiles": "COc1cccc(O)c1O", "cell viability": 110}
{"smiles": "C=CCn1c(=O)c2cnc(Nc3ccc(N4CCN(C)CC4)cc3)nc2n1-c1cccc(C(C)(C)O)n1", "cell viability": 19.2}
{"smiles": "CO[C@@H](C(=O)N1Cc2[nH]nc(NC(=O)c3ccc(N4CCN(C)CC4)cc3)c2C1)c1ccccc1", "cell viability": 13.4}
{"smiles": "CC(C(=O)O)[C@H]1CCC2C3CC=C4C[C@@H](O)CC[C@]4(C)C3CC[C@@]21C", "note": "(stereo partly drawn) [3beta-HYDROXY-23,24-BISNORCHOL-5-ENIC ACID]", "cell viability": 109}
{"smiles": "CNCc1ccccc1", "cell viability": 104}
{"smiles": "C=CC1=C(C)/C(=C/c2[nH]c(Cc3[nH]c(/C=C4\\NC(=O)C(C)=C4C=C)c(C)c3CCC(=O)O)c(CCC(=O)O)c2C)NC1=O", "cell viability": 91.9}
{"smiles": "C=CC(C)(O)CCC=C(C)CCC=C(C)C", "note": "(mixture of isomers)", "cell viability": 93.6}
{"smiles": "COc1cc(OC)c(/C=C/S(=O)(=O)Cc2ccc(OC)c(NCC(=O)O)c2)c(OC)c1", "cell viability": 41.4}
{"smiles": "NCCC(O)(P(=O)(O)O)P(=O)(O)O", "note": "[Pamidronate Disodium]", "cell viability": 79.9}
{"smiles": "COc1cc2c(cc1OC)Cc1cc(OC)c(OC)cc1Cc1cc(OC)c(OC)cc1C2", "cell viability": 113}
{"smiles": "CC1=CC(=O)C(C(C)C)=CC1=O", "cell viability": 97.2}
{"smiles": "CC[C@@]1(O)C(=O)OCc2c1cc1n(c2=O)Cc2cc3cc(O)ccc3nc2-1", "cell viability": 7.32}
{"smiles": "CCc1c2c(nc3ccc(OC(=O)N4CCC(N5CCCCC5)CC4)cc13)-c1cc3c(c(=O)n1C2)COC(=O)[C@]3(O)CC", "note": "[Irinotecan HCl Trihydrate (Campto)]", "cell viability": 15.9}
{"smiles": "CC[C@@]1(O)C(=O)OCc2c1cc1n(c2=O)Cc2cc3c(CN(C)C)c(O)ccc3nc2-1", "note": "[Topotecan HCl]", "cell viability": 2.12}
{"smiles": "CCc1c2c(nc3ccc(OC(=O)N4CCC(N5CCCCC5)CC4)cc13)-c1cc3c(c(=O)n1C2)COC(=O)[C@]3(O)CC", "note": "[Irinotecan]", "cell viability": 13}
{"smiles": "COc1cc(/C=C/CO)ccc1O", "cell viability": 87.7}
{"smiles": "O=C(O)/C=C/C=C/c1ccc2c(c1)OCO2", "cell viability": 109}
{"smiles": "CC(=O)O[C@@H]1C[C@@]2(C)C(CC[C@@H]2C(C)=O)C2CCC3=CC(=O)CC[C@]3(C)C21", "note": "(stereo partly specified)", "cell viability": 91.1}
{"smiles": "CC(N)C12CC3CC(CC(C3)C1)C2", "note": "(stereo unspecified)", "cell viability": 105}
{"smiles": "COc1cc2c(cc1OC)C1(O)C(=O)c3ccc(O)c(C(=O)O)c3OC1CO2", "note": "(stereo unspecified)", "cell viability": 101}
{"smiles": "COc1ccc2c(c1OC)OC[C@@H](c1ccc(OC)c(OC)c1OC)C2", "cell viability": 113}
{"smiles": "COc1cc(C)c(C(=O)Oc2cc(C)c(C(=O)O)c(O)c2C)c(O)c1C=O", "cell viability": 91.2}
{"smiles": "C[C@H](N)C(=O)NC(Cc1ccccc1)C(=O)O", "note": "(mixture of isomers)", "cell viability": 100}
{"smiles": "CC1(C)CC2C1CC[C@]1(C)CCC3C(C(=O)O)CC(=O)O[C@@]32C1", "note": "(stereo partly specified) [3-HYDROXY-4-(SUCCIN-2-YL)-CARYOLANE delta-LACTONE]", "cell viability": 103}
{"smiles": "C[C@@H]1C(=O)O[C@H]2C[C@@]34[C@H]5C[C@@H](C(C)(C)C)[C@]36[C@@H](OC(=O)[C@@H]6O)O[C@@]4(C(=O)O5)[C@]21O", "cell viability": 94.4}
{"smiles": "COc1ccc([C@@H](C)C(=O)c2ccc(O)cc2O)cc1", "cell viability": 112}
{"smiles": "CC1(COc2ccc3c(c2)ncn3-c2ccc3cccc(N4CCC(N)CC4)c3n2)COC1", "cell viability": 29.2}
{"smiles": "C[C@@]12CCc3occc3[C@H]1CC[C@@]13C[C@@H](CC[C@H]12)[C@@](O)(CO)C3", "cell viability": 89.6}
{"smiles": "COc1c(-c2ccccc2)oc2c(ccc3occc32)c1=O", "cell viability": 97.3}
{"smiles": "O[C@H]1[C@H](O)[C@@H](O)C2OC[C@H]1O2", "cell viability": 110}
{"smiles": "COc1ccc(-c2ccc3c(N4CCOCC4)nc(N4C[C@@H](C)O[C@@H](C)C4)nc3n2)cc1CO", "cell viability": 30.1}
{"smiles": "COc1ccc(-c2ccc3c(N4CCOC[C@@H]4C)nc(N4CCOC[C@@H]4C)nc3n2)cc1CO", "cell viability": 23.6}
{"smiles": "O=C(O)C(S)C(S)C(=O)O", "note": "(stereo unspecified)", "cell viability": 115}
{"smiles": "O=C1c2ccccc2C(=O)c2c1ccc(O)c2O", "cell viability": 95.7}
{"smiles": "COc1ccc2c(=O)c(-c3cc4c(cc3OC)OCO4)coc2c1", "cell viability": 99.7}
{"smiles": "COc1ccc(-c2c(O)c3c(OC)c4c(cc3oc2=O)OC(C)(C)C=C4)cc1", "cell viability": 93.5}
{"smiles": "CC[C@H](/C=C/[C@@H](C)[C@H]1CC[C@H]2[C@@H]3CC=C4C[C@@H](O)CC[C@]4(C)[C@H]3CC[C@]12C)C(C)C", "cell viability": 107}
{"smiles": "CC(C)=CCCC1(C)C=Cc2c(O)c3c(c(CC=C(C)C)c2O1)OC12C(=CCCC1C(C)(C)O[C@@]2(C/C=C(\\C)C(=O)O)C(=O)O)C3=O", "note": "(stereo partly specified)", "cell viability": 103}
{"smiles": "CC(C)C1=CC2=CC[C@@H]3[C@](C)(CCC[C@@]3(C)C(=O)O)[C@H]2CC1", "cell viability": 103}
{"smiles": "CC(=O)O[C@H]1C[C@@H](OC(C)=O)C(C)(C)[C@@H]2C[C@@H](OC(C)=O)[C@]3(C)[C@H](CC[C@@]4(C)[C@H](c5ccoc5)OC(=O)[C@H]5O[C@@]534)[C@@]12C", "cell viability": 83.3}
{"smiles": "COc1ccc(-c2cc(=O)c3c(O)c(OC)c(O[C@@H]4O[C@H](CO[C@@H]5O[C@@H](C)[C@H](O)[C@@H](O)[C@H]5O)[C@@H](O)[C@H](O)[C@H]4O)cc3o2)cc1", "cell viability": 101}
{"smiles": "CC(C)C[C@H](NC(=O)[C@H](Cc1ccccc1)NC(=O)c1cnccn1)B(O)O", "note": "[Bortezomib (Velcade)]", "cell viability": 0.861}
{"smiles": "CSCCC(N)C(=O)NC(CC(C)C)C(=O)NC(Cc1ccccc1)C(=O)O", "note": "(stereo unspecified)", "cell viability": 97.7}
{"smiles": "CC(C)C[C@H](NC(=O)[C@@H](O)[C@H](N)Cc1ccccc1)C(=O)O", "note": "[Ubenimex (Bestatin)]", "cell viability": 66.5}
{"smiles": "COc1ccc(-c2cc(=O)c3c(OC)c(OC)c(OC)c(OC)c3o2)cc1OC", "cell viability": 75.6}
{"smiles": "C[C@H]1COC2(CCN(c3nc(=O)c4cc(C(F)(F)F)cc([N+](=O)[O-])c4s3)CC2)O1", "note": "(racemic) [BTZ043 racemate]", "cell viability": 83.5}
{"smiles": "Nc1ccn([C@@H]2O[C@H](CO)[C@@H](O)[C@@H]2O)c(=O)n1", "cell viability": 8.69}
{"smiles": "O=c1[nH]cnc2c1ncn2[C@@H]1O[C@H](CO)[C@@H](O)[C@H]1O", "cell viability": 109}
{"smiles": "NC(=O)c1ncn([C@@H]2O[C@H](CO)[C@@H](O)[C@H]2O)c1N", "cell viability": 119}
{"smiles": "Nc1ccn([C@@H]2O[C@H](CO)[C@@H](O)[C@@H]2O)c(=O)n1", "note": "[Cytarabine]", "cell viability": 7.02}
{"smiles": "Nc1ccn([C@@H]2O[C@H](CO)[C@@H](O)C2(F)F)c(=O)n1", "note": "[Gemcitabine (Gemzar)]", "cell viability": 8.79}
{"smiles": "NC(=O)c1ncn([C@@H]2O[C@H](CO)[C@@H](O)[C@H]2O)n1", "cell viability": 94.7}
{"smiles": "C[N+](C)(C)CCOP(=O)(O)OP(=O)([O-])OC[C@H]1O[C@@H](n2ccc(N)nc2=O)[C@H](O)[C@@H]1O", "cell viability": 85.3}
{"smiles": "Nc1ccn([C@@H]2O[C@H](CO)[C@@H](O)C2(F)F)c(=O)n1", "note": "[Gemcitabine HCl (Gemzar)]", "cell viability": 10.8}
{"smiles": "N=c1ccn2c(n1)O[C@H]1[C@H](O)[C@@H](CO)O[C@H]12", "cell viability": 5.77}
{"smiles": "COC(=O)[C@H](OC(C)=O)[C@H]1C(C)(C)[C@H](OC(C)=O)[C@@H]2CC3=C4CC(=O)O[C@@H](c5ccoc5)[C@]4(C)CC[C@@H]3[C@@]1(C)C2=O", "cell viability": 94.8}
{"smiles": "COc1cc2c(cc1OC)C(=O)OC2", "cell viability": 103}
{"smiles": "COc1ccc2c(c1)OC[C@@H](Cc1ccc(OC)c(OC)c1)[C@H]2O", "cell viability": 96.9}
{"smiles": "CC(=O)O[C@@H]1CC2C(C)(C)C(=O)C3OC3[C@]2(C)C2CC[C@@]3(C)[C@H](c4ccoc4)OC(=O)C4OC43[C@@]21C", "note": "(stereo partly specified)", "cell viability": 95.3}
{"smiles": "CC(C)c1c(O)ccc2c1CCC1[C@@](C)(C=O)CCC[C@]21C", "note": "(stereo partly specified)", "cell viability": 96.4}
{"smiles": "C[C@@H]1CC[C@@]2(OC1)O[C@H]1C[C@H]3[C@@H]4CC[C@@H]5C[C@@H](O)CC[C@]5(C)[C@H]4CC[C@]3(C)[C@H]1[C@@H]2C", "cell viability": 97.4}
{"smiles": "O=C(CC(=O)c1ccccc1)c1ccccc1", "cell viability": 80.9}
{"smiles": "CN(NC(=O)CC(=O)NN(C)C(=S)c1ccccc1)C(=S)c1ccccc1", "note": "[Elesclomol]", "cell viability": 1.23}
{"smiles": "O=C(OOC(=O)c1ccccc1)c1ccccc1", "cell viability": 101}
{"smiles": "CCCCCCCCCCCCCCCCCCOCC(O)CO", "note": "(stereo unspecified)", "cell viability": 85}
{"smiles": "COc1ccc(-c2coc3cc(O)ccc3c2=O)cc1", "cell viability": 108}
{"smiles": "CC12CCCC(O)(C1)C1CC(C)(C)C1CC2", "note": "(stereo not drawn) [beta-CARYOPHYLLENE ALCOHOL]", "cell viability": 111}
{"smiles": "CC(=O)OC1CCC23CC1(C)CCC2C(C)(C)CC3OC(C)=O", "note": "(stereo unspecified)", "cell viability": 96.1}
{"smiles": "COc1cc2ncnc(Nc3ccc(F)c(Cl)c3)c2cc1NC(=O)/C=C/CN1CCCCC1", "cell viability": 50.9}
{"smiles": "CCOc1cc2ncc(C#N)c(Nc3ccc(F)c(Cl)c3)c2cc1NC(=O)/C=C/CN(C)C", "note": "[Pelitinib (EKB-569)]", "cell viability": 14.4}
{"smiles": "CCOc1cc2ncc(C#N)c(Nc3ccc(OCc4ccccn4)c(Cl)c3)c2cc1NC(=O)/C=C/CN(C)C", "note": "[Neratinib (HKI-272)]", "cell viability": 14.7}
{"smiles": "CN(C)C/C=C/C(=O)Nc1cc2c(Nc3ccc(F)c(Cl)c3)ncnc2cc1O[C@H]1CCOC1", "note": "[Afatinib (BIBW2992)]", "cell viability": 52.9}
